Laboratory results from the supplement of paper PMC10849652.
About 8,800 targets were measured; listed, in parts, are those with a hit and a random draw of the rest. About 0.5% of all pairs of compound and target were hits. A number with no mark means an inactive call.

Compound: CC(C)C1=C2N=C(C=C(N2N=C1)NCC3=CC=CC=C3)NCCCCCCN
Assay: log2 fold change, soluble protein after heating vs DMSO (PISA); higher = thermal stabilisation; K562 lysate, 10 uM; active = over 0.2 and 3.5 SD of the protein, either way, in both replicates (recomputed)
Outline: (§1)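 Dounce homogenisation of K562 pellets in PBS pH 7.4 with 1 mM MgCl2 produced a crude extract, used at 1 mg/mL protein. Exposure to 10 μM compound lasted 30 min, and aliquots were then heated for 3 min across 48°C-58°C, pooled and brought to 0.5% NP-40 at 4°C. The supernatant after 21,000xg for 90 min was quantified by TMTpro 16plex LC-MS/MS with channel sums equalised. Duplicate values are given as log-two fold change in thermal stability relative to solvent controls.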

UniProt Q6UX07, sequence (Q6UX07 whole entry, looked up): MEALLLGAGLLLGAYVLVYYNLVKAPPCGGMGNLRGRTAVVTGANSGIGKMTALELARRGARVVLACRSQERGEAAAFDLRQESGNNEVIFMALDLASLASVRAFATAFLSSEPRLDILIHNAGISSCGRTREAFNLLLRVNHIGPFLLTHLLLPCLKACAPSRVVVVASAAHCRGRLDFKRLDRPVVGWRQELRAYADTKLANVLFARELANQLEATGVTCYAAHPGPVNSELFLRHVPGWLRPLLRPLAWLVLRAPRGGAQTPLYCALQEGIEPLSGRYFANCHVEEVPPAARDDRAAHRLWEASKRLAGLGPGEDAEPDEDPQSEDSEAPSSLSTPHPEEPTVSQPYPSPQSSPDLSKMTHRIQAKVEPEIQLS
UniProt O96017, sequence (O96017 whole entry, looked up): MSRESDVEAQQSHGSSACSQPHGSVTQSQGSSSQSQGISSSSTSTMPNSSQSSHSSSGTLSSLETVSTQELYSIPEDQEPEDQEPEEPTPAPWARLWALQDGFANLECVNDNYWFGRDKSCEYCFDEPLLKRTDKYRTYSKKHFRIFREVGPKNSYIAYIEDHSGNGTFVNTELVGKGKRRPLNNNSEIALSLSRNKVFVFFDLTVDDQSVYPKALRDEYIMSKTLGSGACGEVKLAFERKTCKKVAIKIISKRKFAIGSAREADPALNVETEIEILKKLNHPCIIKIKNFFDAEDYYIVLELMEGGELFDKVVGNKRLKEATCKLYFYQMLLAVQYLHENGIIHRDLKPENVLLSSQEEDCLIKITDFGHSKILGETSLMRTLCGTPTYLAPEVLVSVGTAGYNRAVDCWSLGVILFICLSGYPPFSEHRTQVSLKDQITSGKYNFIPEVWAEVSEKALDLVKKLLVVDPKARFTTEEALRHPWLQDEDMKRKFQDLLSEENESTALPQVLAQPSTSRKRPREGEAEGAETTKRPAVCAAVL
UniProt P53355, sequence (P53355 whole entry, looked up): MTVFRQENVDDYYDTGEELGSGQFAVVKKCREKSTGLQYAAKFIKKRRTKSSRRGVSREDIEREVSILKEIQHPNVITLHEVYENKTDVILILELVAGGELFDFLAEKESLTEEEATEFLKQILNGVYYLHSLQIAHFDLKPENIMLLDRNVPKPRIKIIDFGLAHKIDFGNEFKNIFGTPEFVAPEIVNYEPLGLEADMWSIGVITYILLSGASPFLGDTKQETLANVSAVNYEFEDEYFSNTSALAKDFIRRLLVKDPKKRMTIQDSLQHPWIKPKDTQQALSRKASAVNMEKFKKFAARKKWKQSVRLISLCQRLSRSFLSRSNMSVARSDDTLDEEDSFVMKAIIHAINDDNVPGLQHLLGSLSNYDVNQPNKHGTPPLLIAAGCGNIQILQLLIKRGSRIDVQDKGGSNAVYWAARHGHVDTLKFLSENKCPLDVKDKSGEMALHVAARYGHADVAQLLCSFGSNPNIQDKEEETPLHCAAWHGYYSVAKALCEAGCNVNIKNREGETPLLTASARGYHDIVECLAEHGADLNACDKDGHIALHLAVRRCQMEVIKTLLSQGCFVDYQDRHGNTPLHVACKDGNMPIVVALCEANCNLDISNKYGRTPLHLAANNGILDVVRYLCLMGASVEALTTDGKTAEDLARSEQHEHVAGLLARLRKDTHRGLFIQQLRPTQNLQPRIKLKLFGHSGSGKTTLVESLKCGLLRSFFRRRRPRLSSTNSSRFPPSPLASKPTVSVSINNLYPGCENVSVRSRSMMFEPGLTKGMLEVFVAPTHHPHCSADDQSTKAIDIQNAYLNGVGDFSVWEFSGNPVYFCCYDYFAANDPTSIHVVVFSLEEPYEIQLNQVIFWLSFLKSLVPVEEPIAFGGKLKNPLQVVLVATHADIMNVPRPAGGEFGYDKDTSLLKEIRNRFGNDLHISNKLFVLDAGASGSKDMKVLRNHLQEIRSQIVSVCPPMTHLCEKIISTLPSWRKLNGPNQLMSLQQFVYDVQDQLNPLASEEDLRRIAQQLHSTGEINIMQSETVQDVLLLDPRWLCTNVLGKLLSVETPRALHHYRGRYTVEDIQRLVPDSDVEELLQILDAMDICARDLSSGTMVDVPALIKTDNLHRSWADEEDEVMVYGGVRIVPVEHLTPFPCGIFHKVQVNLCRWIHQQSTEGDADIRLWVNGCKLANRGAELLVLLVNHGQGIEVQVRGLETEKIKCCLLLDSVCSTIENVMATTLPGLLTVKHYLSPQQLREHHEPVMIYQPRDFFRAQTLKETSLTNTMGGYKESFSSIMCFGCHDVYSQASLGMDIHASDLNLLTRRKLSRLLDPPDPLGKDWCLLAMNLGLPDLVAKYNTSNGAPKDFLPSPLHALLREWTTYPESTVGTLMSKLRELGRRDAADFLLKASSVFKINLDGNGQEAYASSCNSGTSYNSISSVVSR
UniProt Q9UJA2, sequence (Q9UJA2 whole entry, looked up): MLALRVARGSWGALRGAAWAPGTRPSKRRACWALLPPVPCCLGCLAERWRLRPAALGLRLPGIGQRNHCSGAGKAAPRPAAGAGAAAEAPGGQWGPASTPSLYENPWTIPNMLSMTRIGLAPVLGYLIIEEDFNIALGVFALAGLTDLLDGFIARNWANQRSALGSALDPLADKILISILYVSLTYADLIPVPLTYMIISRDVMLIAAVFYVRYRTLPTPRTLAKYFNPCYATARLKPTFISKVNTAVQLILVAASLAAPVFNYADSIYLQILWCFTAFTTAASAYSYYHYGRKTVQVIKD
UniProt Q9NYP3, sequence (Q9NYP3 whole entry, looked up): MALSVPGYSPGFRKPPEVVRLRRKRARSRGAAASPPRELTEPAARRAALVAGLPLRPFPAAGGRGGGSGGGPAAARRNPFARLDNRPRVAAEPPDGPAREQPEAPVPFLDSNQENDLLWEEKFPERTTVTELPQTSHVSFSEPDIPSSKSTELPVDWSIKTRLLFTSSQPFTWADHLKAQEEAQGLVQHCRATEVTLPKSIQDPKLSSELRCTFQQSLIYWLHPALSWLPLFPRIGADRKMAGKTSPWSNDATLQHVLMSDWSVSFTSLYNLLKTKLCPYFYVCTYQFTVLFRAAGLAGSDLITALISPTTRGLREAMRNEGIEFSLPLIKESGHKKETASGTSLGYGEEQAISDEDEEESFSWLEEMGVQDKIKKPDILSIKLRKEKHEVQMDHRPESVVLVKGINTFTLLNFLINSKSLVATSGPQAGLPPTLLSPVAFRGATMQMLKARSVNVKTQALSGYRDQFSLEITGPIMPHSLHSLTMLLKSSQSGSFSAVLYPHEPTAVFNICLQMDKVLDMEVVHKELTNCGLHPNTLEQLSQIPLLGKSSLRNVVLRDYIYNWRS
UniProt P30622, sequence (P30622 whole entry, looked up): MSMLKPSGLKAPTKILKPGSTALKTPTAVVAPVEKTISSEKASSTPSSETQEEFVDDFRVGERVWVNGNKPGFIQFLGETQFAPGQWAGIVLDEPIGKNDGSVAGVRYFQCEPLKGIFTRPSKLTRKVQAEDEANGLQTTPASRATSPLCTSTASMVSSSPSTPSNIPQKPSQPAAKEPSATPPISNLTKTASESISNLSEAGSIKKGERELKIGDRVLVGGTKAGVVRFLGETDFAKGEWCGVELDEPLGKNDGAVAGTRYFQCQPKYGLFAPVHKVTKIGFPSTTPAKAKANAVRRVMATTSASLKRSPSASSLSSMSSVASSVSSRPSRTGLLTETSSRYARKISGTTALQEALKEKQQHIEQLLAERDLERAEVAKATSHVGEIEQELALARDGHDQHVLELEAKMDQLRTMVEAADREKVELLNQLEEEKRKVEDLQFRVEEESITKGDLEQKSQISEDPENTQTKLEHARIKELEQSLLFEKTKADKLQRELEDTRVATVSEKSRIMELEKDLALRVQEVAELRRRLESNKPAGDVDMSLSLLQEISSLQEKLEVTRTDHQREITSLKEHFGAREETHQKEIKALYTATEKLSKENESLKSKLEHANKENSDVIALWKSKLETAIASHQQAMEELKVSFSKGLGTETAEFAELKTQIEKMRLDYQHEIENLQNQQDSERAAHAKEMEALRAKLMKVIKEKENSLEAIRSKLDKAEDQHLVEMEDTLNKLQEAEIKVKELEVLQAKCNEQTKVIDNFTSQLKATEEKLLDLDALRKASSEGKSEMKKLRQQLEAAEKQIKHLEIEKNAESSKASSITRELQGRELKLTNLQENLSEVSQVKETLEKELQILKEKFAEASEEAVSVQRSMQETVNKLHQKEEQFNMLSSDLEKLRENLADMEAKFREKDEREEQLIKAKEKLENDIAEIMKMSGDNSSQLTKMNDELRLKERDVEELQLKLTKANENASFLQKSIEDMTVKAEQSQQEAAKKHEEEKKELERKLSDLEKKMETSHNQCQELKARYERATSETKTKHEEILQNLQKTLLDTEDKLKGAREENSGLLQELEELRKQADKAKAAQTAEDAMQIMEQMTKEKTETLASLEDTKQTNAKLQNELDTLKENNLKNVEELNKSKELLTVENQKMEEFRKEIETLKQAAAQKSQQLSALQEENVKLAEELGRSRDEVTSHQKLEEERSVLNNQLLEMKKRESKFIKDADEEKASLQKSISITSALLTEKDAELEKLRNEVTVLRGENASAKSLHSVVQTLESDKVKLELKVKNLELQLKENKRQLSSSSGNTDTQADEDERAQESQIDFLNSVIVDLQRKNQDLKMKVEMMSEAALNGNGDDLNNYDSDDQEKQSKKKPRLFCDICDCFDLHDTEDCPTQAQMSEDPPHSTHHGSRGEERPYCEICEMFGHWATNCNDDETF
UniProt P48730, sequence (P48730 whole entry, looked up): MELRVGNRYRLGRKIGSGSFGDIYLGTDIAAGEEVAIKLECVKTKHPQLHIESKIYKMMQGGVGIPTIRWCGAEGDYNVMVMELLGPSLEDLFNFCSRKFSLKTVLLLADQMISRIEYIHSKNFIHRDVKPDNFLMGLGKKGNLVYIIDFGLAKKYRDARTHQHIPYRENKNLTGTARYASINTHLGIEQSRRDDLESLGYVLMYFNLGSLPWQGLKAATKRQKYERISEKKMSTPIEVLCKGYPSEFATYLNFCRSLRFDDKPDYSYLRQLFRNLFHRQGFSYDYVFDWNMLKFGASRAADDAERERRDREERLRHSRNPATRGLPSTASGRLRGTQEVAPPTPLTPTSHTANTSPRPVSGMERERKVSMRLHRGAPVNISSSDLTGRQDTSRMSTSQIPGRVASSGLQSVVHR

Target	log2 fold change
COPS9 (UniProt Q8WXC6)	0.173
CHEK2 (UniProt O96017)	0.211
COL12A1 (UniProt Q99715)	0.024
CSAD isoform 3 (UniProt Q9Y600)	0.041
DALRD3 (UniProt Q5D0E6)	-0.024
CORO7 (UniProt P57737)	-0.076
DHRS13 (UniProt Q6UX07)	-0.073
COL6A3 (UniProt P12111)	0.047
CRLS1 (UniProt Q9UJA2)	-0.102
DAPK1 isoform 3 (UniProt P53355)	-0.077
DHX32 (UniProt Q7L7V1)	-0.387 (active)
CNK3/IPCEF1 isoform 2 (UniProt G9CGD6)	-0.096
CLASP1 isoform 4 (UniProt Q7Z460)	-0.124
CLIP1 isoform 2 (UniProt P30622)	-0.054
CYP4V2 (UniProt Q6ZWL3)	-0.004
DNM2 isoform 4 (UniProt P50570)	-0.143
DONSON (UniProt Q9NYP3)	-0.022
CNOT2 (UniProt F8VRS8)	-0.001

Compound: CC1=C(C(CC(=O)N1)C2=CC=C(C=C2)C(F)(F)F)C(=O)NC3=C(C=C4C(=C3)C=NN4)F
Assay: as above
Outline: as §1

Target	log2 fold change
CSDE1 isoform 3 (UniProt O75534)	-0.112
CHEK2 (UniProt O96017)	0.013
DAZAP1 (UniProt K7EQ02)	0.033
CSNK1D (UniProt P48730)	0.245
DDR1 isoform 5 (UniProt Q08345)	-0.117
CLASP2 (UniProt O75122)	0.044
CORO7 (UniProt P57737)	-0.202
DHRS13 (UniProt Q6UX07)	0.082
COL6A3 (UniProt P12111)	-0.066
CRLS1 (UniProt Q9UJA2)	-0.049
DAPK1 isoform 3 (UniProt P53355)	0.138
DHX32 (UniProt Q7L7V1)	0.016
CLASP1 isoform 4 (UniProt Q7Z460)	-0.226
CLIP1 isoform 2 (UniProt P30622)	0.017
CINP isoform 3 (UniProt Q9BW66)	0.072
DNM2 isoform 4 (UniProt P50570)	-0.07
DONSON (UniProt Q9NYP3)	-0.071
